Among the data in PubChem BioAssay (NCI) are growth values, retold here.

Structures are written as SMILES. This is part of a sample that, as a whole, favours compounds with a hit. Of some 83,000 tested, about 20% had one in any assay.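 Single-concentration screen, 48 h exposure, 96-well plates. Endpoint: percent growth. Below 10 = active.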 A number with no mark means an inactive call. Active and inactive are the calls of the source.

Test systems include MOLT-4 leukemia; SR leukemia; RPMI-8226 leukemia; OVCAR-8 ovarian; OVCAR-5 ovarian; OVCAR-4 ovarian; SK-OV-3 ovarian; IGROV1 ovarian; OVCAR-3 ovarian; HS 578T breast; NCI/ADR-RES ovarian; T-47D breast; BT-549 breast; MDA-MB-435 melanoma; SW-620 colon; MCF7 breast; HCT-116 colon; HCC-2998 colon; KM12 colon.
Experiment in all cases: NCI-60 one-dose screen, 48 h (100 = growth as untreated, 0 = no growth, -100 = all killed)
What all share (details): 10 µM unless noted

On to `Nc1ncnc2n[nH]nc12`, for which the growth was 86.4% in the assay with MOLT-4 leukemia; 63.1% in the assay with SR leukemia; 43.1% in the assay with RPMI-8226 leukemia; 57.8% in the assay on OVCAR-8 ovarian; 59.3% with OVCAR-5 ovarian; 57.6% in the assay with OVCAR-4 ovarian. The growth in the assay on SK-OV-3 ovarian is 13.1%; in the assay with IGROV1 ovarian it was 52.2%; in the assay with OVCAR-3 ovarian, 75.1%; with HS 578T breast it was 94.7%; with NCI/ADR-RES ovarian it was 67.7%; with T-47D breast, 4.78% (active). Also, the growth in the assay on BT-549 breast is 89.8%; in the assay on MDA-MB-435 melanoma it was 75.1%; in the assay on SW-620 colon, 61.5%; in the assay with MCF7 breast, 63.2%; in the assay on HCT-116 colon it was 65.1%; in the assay with HCC-2998 colon it was 68.7%. Moreover, in the assay on KM12 colon, the growth was 70.4%.

Turning to `CCCCCSC1C2C(=O)C(Br)=CC13CCNc1c(O)c4c5c(c13)=[N+]2CCC=5C=N4` (configuration not stated), the growth was -45.5% (active) with MOLT-4 leukemia; -14.1% (active) in the assay with SR leukemia; -17% (active) in the assay with RPMI-8226 leukemia; -30.2% (active) with OVCAR-8 ovarian; -55.2% (active) in the assay on OVCAR-5 ovarian; -88.6% (active) in the assay on OVCAR-4 ovarian. The growth is -2.42% (active) in the assay with SK-OV-3 ovarian; -64.6% (active) in the assay on IGROV1 ovarian; -79.5% (active) with OVCAR-3 ovarian; 4.01% (active) with HS 578T breast; 29.1% in the assay on NCI/ADR-RES ovarian; -48.2% (active) with T-47D breast. In addition, the growth with BT-549 breast is 36.1%; in the assay with MDA-MB-435 melanoma, -81.1% (active); in the assay on SW-620 colon, -54.5% (active); in the assay on MCF7 breast it was -54.9% (active); in the assay on HCT-116 colon, -92.3% (active); with HCC-2998 colon, -68.4% (active). For the same compound, in the assay with KM12 colon, the growth was 2.34% (active).

As to `COC(=O)[C@H](Cc1c[nH]c2ccccc12)NC(=O)[C@@H](OC)[C@@H]1Cc2cc3cc(OC4CC(OC5CC(O)C(O)C(C)O5)C(O)C(C)O4)c(C)c(O)c3c(O)c2C(=O)[C@H]1OC1CC(OC2CC(OC3CC(C)(O)C(O)C(C)O3)C(O)C(C)O2)C(O)C(C)O1` (some centres not stated), the growth is 0.755% (active) with MOLT-4 leukemia; 4.93% (active) with SR leukemia; -5.61% (active) in the assay with RPMI-8226 leukemia; 11% in the assay on OVCAR-8 ovarian; 15.3% in the assay on OVCAR-5 ovarian; 0.345% (active) in the assay on OVCAR-4 ovarian. Besides, the growth in the assay on SK-OV-3 ovarian is 18.2%; with IGROV1 ovarian it was 23.4%; with OVCAR-3 ovarian, 4.79% (active); in the assay with HS 578T breast it was -13.6% (active); with NCI/ADR-RES ovarian it was 76.7%; with T-47D breast, 8.07% (active). The growth in the assay with BT-549 breast was -53.4% (active); in the assay with MDA-MB-435 melanoma, -71.9% (active); with SW-620 colon, 6.98% (active); with MCF7 breast it was 5.98% (active); in the assay on HCT-116 colon it was 3.71% (active); in the assay with HCC-2998 colon, -46.8% (active). Also, the growth in the assay on KM12 colon is 0.363% (active).

As to `CC(=O)c1ccc(C(=O)NCC2CCC3(CC2)OOC2(CCCCC2)OO3)cc1`, the growth is 63.4% in the assay on MOLT-4 leukemia; 39% in the assay on SR leukemia; 69.3% in the assay on RPMI-8226 leukemia; 84.6% with OVCAR-8 ovarian; 70% in the assay with OVCAR-5 ovarian; 75.4% in the assay on OVCAR-4 ovarian. The growth in the assay with SK-OV-3 ovarian is 99.6%; in the assay with IGROV1 ovarian it was 12.2%; in the assay on OVCAR-3 ovarian, 83%; in the assay with HS 578T breast, 102%; in the assay on NCI/ADR-RES ovarian, 17.4%; in the assay with T-47D breast, 53.9%. The growth with BT-549 breast was 91.9%; in the assay with MDA-MB-435 melanoma it was 88%; with SW-620 colon, 22.1%; with MCF7 breast, 81.7%; in the assay on HCT-116 colon, 79%; in the assay on HCC-2998 colon it was 108%. Moreover, in the assay on KM12 colon, the growth was 69.7%.

Consider `COc1cc(/C=C/[N+](=O)[O-])cc(OC)c1`, for which the growth with MOLT-4 leukemia was 7.52% (active); with SR leukemia, -12.3% (active); in the assay on RPMI-8226 leukemia it was -24.1% (active); in the assay with OVCAR-8 ovarian it was 13.8%; in the assay with OVCAR-5 ovarian, 13.8%; in the assay with OVCAR-4 ovarian it was 47.6%. Besides, the growth in the assay with SK-OV-3 ovarian is 71.7%; in the assay with IGROV1 ovarian it was 9.88% (active); in the assay on OVCAR-3 ovarian, -30.3% (active); with HS 578T breast, 40.9%; in the assay with NCI/ADR-RES ovarian it was 11.3%; in the assay on T-47D breast it was -1.67% (active). Moreover, the growth with BT-549 breast was -49.7% (active); in the assay on MDA-MB-435 melanoma, -46.4% (active); with SW-620 colon it was -10.5% (active); in the assay on MCF7 breast it was -59.1% (active); in the assay with HCT-116 colon, -68.3% (active); with HCC-2998 colon, -79.7% (active). Further, in the assay with KM12 colon, the growth is -23.7% (active).

As to `Cc1cc(N(CCCl)CCCl)ccc1C=Nc1cccnc1`, the growth in the assay with MOLT-4 leukemia is 52.1%; in the assay with SR leukemia it was 43.9%; in the assay on RPMI-8226 leukemia it was 78.3%; with OVCAR-8 ovarian, 78.2%; in the assay with OVCAR-5 ovarian, 28.2%; with OVCAR-4 ovarian it was 80.6%. The growth in the assay on SK-OV-3 ovarian is 61.3%; with IGROV1 ovarian it was 99.2%; with OVCAR-3 ovarian it was 87.5%; with HS 578T breast, 113%; in the assay on NCI/ADR-RES ovarian, 71.6%; in the assay on T-47D breast, 45.3%. Also, the growth in the assay on BT-549 breast was 86.9%; in the assay on MDA-MB-435 melanoma, 101%; in the assay on SW-620 colon, 85.3%; in the assay with MCF7 breast it was 36.5%; in the assay on HCT-116 colon it was 77.6%; in the assay with HCC-2998 colon, 90.7%. In addition, the growth in the assay on KM12 colon was 102%.

With `O=C(CC1(O)C(=O)N(Cc2ccccc2)c2ccc(Br)cc21)c1ccc(C(=O)NCC2CCC3(CC2)OOC2(CCCCC2)OO3)cc1` (configuration not stated), the growth with MOLT-4 leukemia was -37.3% (active); in the assay with SR leukemia, -40.7% (active); in the assay with RPMI-8226 leukemia it was -7.69% (active); in the assay with OVCAR-8 ovarian it was -40.9% (active); in the assay with OVCAR-5 ovarian it was 12.4%; with OVCAR-4 ovarian, -34.1% (active). The growth in the assay with SK-OV-3 ovarian is 83.4%; in the assay with IGROV1 ovarian, -36.2% (active); in the assay on OVCAR-3 ovarian, -84.1% (active); in the assay with HS 578T breast, 22.6%; with NCI/ADR-RES ovarian, -44.8% (active); in the assay with T-47D breast it was -29.2% (active). Besides, the growth with BT-549 breast is 33.9%; in the assay with MDA-MB-435 melanoma, 4.94% (active); in the assay on SW-620 colon, -16.5% (active); in the assay on MCF7 breast it was 31.5%; in the assay with HCT-116 colon, 35.5%; in the assay with HCC-2998 colon, 102%. Besides, the growth with KM12 colon was -57.5% (active).

Take `CCN1C(=O)C(=C/C=C/c2ccccc2)C(=O)N(CC)C1=O`: the growth is 6.92% (active) with MOLT-4 leukemia; -6.58% (active) with SR leukemia; 61% in the assay with RPMI-8226 leukemia; 54% with OVCAR-8 ovarian; 107% in the assay with OVCAR-5 ovarian; 111% in the assay on OVCAR-4 ovarian. For the same compound, the growth was 103% in the assay with SK-OV-3 ovarian; 84.5% in the assay on IGROV1 ovarian; 42.6% in the assay with OVCAR-3 ovarian; 91.2% in the assay with HS 578T breast; 78.6% with NCI/ADR-RES ovarian; 96.3% in the assay with T-47D breast. In addition, the growth in the assay on BT-549 breast is 91.9%; in the assay with MDA-MB-435 melanoma it was 29.9%; with SW-620 colon, 26.5%; in the assay with MCF7 breast, 74.5%; in the assay with HCT-116 colon it was 16.3%; with HCC-2998 colon, 112%. In addition, the growth in the assay on KM12 colon was 86.5%.
